Assay results: PubChem BioAssay
Several values for one entry are separate records, joined by “and”; a condition that tells them apart may be missing. Equal entries are not always repeated. For some assays here: Results with a measured potency or affinity are listed apart. Where a structure was tested more than once in an assay, its records may differ in their call. Activity calls are given as the source filed them. Unless noted, the rule behind the calls is not given here.

Tests used:
[1] = antimalarial activity against Dd2 strain (AID 2302;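 active = growth inhibition above 50% at the single 2 µM test dose, taken to imply half-maximal potency below 2 µM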;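 note: 0% = DMSO untreated growth and 100% = chloroquine plus artemisinin killed control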); details: P. falciparum Dd2 in RBCs, LDH growth readout, 72 h; at 2 µM; stronger effect = higher value
[2] = HepG2 cytotoxicity, primary screen, cytotoxicity control for P. falciparum antimalarial project, cell-based, ATP luminescence (AID 2303;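 active = inhibition above 50%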;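 note: 0% = DMSO wells and 100% = digitonin-killed cells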); details: HepG2 viability, 24-48 h, at 10 µM, stronger effect = higher value
[3] = target: L-lactate dehydrogenase (Plasmodium falciparum (isolate CDC / Honduras)) (UniProt Q27743); experiment: PfLDH activity inhibition – cell lysate, 3D7 strain, counter-screen for P. falciparum growth inhibition project (AID 2304);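 note: 0% = vehicle and 100% = reference inhibitor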; details: P. falciparum 3D7 crude extract, LDH APAD/NBT absorbance; at 2 µM; stronger effect = higher value
Chain of L-lactate dehydrogenase (Plasmodium falciparum (isolate CDC / Honduras)) (Q27743 whole entry, looked up): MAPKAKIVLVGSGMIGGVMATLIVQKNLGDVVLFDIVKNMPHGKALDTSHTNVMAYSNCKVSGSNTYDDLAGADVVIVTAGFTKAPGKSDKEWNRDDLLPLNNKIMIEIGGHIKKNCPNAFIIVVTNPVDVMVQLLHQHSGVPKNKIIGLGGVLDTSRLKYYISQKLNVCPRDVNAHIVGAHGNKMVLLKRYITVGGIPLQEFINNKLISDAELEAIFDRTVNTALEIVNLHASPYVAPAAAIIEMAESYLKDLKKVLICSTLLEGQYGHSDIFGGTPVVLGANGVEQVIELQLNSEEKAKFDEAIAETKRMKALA

[4] = inhibition of 3D7 malaria parasite growth – strain 3D7 (AID 2306);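 note: 0% = DMSO wells and 100% = chloroquine plus artemisinin control wells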; details: P. falciparum 3D7 erythrocytic growth, LDH absorbance, 72 h; at 2 µM; stronger effect = higher value
[5] = target: Calcium-dependent protein kinase 1 (Plasmodium falciparum (isolate 3D7)) (UniProt P62344); experiment: PfCDPK1 kinase inhibitors, biochemical, TCAMS library (AID 1159585; cut-off not given, nearly all actives have IC50 up to about 0.98 µM;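 note: inhibitors leave more ATP so luminescence rises with inhibition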); details: recombinant PfCDPK1, Kinase-Glo ATP depletion luminescence
Chain of Calcium-dependent protein kinase 1 (Plasmodium falciparum (isolate 3D7)) (P62344 whole entry, looked up): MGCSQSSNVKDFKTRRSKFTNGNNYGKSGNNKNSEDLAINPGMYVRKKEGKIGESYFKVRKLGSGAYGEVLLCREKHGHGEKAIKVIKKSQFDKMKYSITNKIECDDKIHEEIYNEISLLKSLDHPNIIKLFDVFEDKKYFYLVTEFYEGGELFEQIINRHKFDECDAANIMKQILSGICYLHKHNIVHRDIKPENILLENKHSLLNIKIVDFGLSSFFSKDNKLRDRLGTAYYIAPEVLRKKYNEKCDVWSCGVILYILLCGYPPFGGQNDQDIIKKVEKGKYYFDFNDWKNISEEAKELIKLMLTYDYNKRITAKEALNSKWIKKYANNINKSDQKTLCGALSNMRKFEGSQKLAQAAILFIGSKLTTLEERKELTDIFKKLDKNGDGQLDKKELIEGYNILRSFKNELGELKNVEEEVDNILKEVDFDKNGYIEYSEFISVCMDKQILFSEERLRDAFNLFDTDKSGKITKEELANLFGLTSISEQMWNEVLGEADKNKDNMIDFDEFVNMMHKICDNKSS

[6] = target: Plasmodium falciparum protein kinase 6 (PK6, PF3D7_1337100) (UniProt Q8IDW1); experiment: PfPK6 kinase inhibitors, biochemical, TCAMS library (AID 1159586); details: recombinant PfPK6, Kinase-Glo ATP depletion luminescence
Chain of Plasmodium falciparum protein kinase 6 (PK6, PF3D7_1337100) (Q8IDW1 1-305): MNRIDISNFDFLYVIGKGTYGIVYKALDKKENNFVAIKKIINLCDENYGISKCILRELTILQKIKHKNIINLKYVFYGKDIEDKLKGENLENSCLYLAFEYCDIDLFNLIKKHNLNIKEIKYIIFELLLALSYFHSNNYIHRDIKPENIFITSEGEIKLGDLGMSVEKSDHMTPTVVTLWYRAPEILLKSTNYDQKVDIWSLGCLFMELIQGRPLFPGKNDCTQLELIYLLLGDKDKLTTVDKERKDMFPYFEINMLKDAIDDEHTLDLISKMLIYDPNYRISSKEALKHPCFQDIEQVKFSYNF

[7] = target: Protein kinase 7 (PK7), Plasmodium falciparum 3D7 (PF3D7_0213400) (UniProt Q7YTF7); experiment: inhibition of Plasmodium PK7 catalytic activity – biochemical, TCAMS antimalarial set, Kinase-Glo luminescence (AID 1159587); details: recombinant PfPK7, Kinase-Glo ATP depletion luminescence
Chain of Protein kinase 7 (PK7), Plasmodium falciparum 3D7 (PF3D7_0213400) (Q7YTF7 1-343): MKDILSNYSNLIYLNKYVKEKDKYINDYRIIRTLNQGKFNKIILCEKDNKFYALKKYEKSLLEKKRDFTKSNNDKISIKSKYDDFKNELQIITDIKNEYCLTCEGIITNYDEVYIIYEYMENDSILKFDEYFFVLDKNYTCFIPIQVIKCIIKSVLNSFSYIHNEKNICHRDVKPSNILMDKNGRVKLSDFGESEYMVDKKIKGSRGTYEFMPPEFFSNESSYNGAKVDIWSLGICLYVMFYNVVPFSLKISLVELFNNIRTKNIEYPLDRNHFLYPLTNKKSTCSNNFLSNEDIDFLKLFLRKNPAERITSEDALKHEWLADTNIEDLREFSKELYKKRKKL

[8] = target: Calcium-dependent protein kinase 4 (Plasmodium falciparum (isolate 3D7)) (UniProt Q8IBS5); experiment: PfCDPK4 kinase inhibitors, biochemical, TCAMS library (AID 1159588; cut-off not given, nearly all actives have IC50 up to about 0.91 µM); details: recombinant PfCDPK4, Kinase-Glo ATP depletion luminescence
Chain of Calcium-dependent protein kinase 4 (Plasmodium falciparum (isolate 3D7)) (Q8IBS5 whole entry, looked up): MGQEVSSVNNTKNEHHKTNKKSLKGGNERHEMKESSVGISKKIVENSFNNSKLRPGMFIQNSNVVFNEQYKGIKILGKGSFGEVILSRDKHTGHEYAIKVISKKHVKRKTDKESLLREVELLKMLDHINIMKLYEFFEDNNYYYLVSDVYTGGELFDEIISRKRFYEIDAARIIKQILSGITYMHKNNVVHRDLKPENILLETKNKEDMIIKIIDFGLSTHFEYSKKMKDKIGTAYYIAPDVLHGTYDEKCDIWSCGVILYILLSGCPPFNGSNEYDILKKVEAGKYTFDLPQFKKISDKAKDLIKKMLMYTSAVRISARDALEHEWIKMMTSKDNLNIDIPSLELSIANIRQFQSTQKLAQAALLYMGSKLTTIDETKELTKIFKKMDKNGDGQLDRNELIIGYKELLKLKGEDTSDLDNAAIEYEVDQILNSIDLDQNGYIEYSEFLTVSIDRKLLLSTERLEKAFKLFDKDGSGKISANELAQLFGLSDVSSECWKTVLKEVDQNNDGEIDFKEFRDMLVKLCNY

[9] = liver-stage malaria parasite growth inhibition, primary screen, cell-based, HepG2, luciferase luminescence, HepG2 viability (AID 624349; in the data active = parasite load remaining mostly below about 12%, no sharp cut-off; inactive = mostly above about 10%;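 note: 100% = mean of DMSO negative control wells on the same plate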); details: P. berghei liver stage in HepG2, luciferase luminescence, concentration not given here; parasite load remaining: stronger effect = lower value; viability: measured here: HepG2 viability without parasites
[10] = Cy5 fluorescence interference with SSB-bound oligo, artefact control for HCV NS3 helicase inhibitor project, biochemical, NIH Clinical Collection, E. coli SSB (AID 743268)
[11] = system: Hepatitis C virus NS3 helicase; experiment: HCV NS3 helicase inhibitors, primary screen, biochemical, fluorescence polarization, NIH Clinical Collection (AID 743270); details: NS3 helicase binding to Cy5-dT15 DNA, stronger effect = higher value, concentration not given here
[12] = target: Single-stranded DNA-binding protein (Escherichia coli (strain K12)) (UniProt P0AGE0); experiment: E. coli SSB displacement from DNA, counter-screen for HCV NS3 helicase inhibitor project, biochemical, fluorescence polarization, NIH Clinical Collection (AID 743271; in the data active = inhibition above about 28%); details: stronger effect = higher value, concentration not given here
[13] = fluorescence interference in NS3h assay format, artefact control for HCV NS3 helicase inhibitor project, biochemical, NIH Clinical Collection (AID 743272); details: fluorescence interference counterscreen, stronger effect = lower value;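 note: HCV NS3 helicase with a Cy5 labelled single stranded DNA probe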
F380Y = experiment: modulators of BK channel variants, profiling panel, selectivity assay, cell-based, U2OS BacMam, thallium flux, beta subunits (AID 1259406;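 active = thallium flux through the channel raised or lowered by more than 3 SD from vehicle-only wells, actives on both sides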;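 note: initial slope of Thallos dye fluorescence rise after thallium is added; log ratio against the mean of 0.3% DMSO vehicle wells on the same plate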); details: at 30 µM
F380Y/beta2Delta = experiment: as above; details: at 30 µM
R275C = experiment: as above; details: at 30 µM
R275C/beta1 = experiment: as above; details: at 30 µM
R275C/beta2Delta = experiment: as above; details: at 30 µM
R275C/Slo1WT/beta2 = experiment: as above; details: at 30 µM

Cc1c(C(=O)N[C@@H](C)c2ccccc2)c2cc(O)c(Br)cc2n1C1CCCCC1
inactive: inhibition [2] 4% | inhibition [3] -6% | outcome [5] | outcome [6] | outcome [7] | outcome [8]
active: growth inhibition [1] 95% | growth inhibition [4] 98%

Cc1[nH]c2ccc([N+](=O)[O-])cc2c1C1=CCN(C)CC1
inactive: inhibition [2] 6% | inhibition [3] 4% | outcome [5] | outcome [6] | outcome [7] | outcome [8]
active: growth inhibition [1] 68% | growth inhibition [4] 86%

Cc1cccc(N2CCN(Cc3cc(Cl)ccc3O)CC2)c1C
active: growth inhibition [1] 96% | growth inhibition [4] 96%
inactive: inhibition [2] -2% | inhibition [3] 2% | outcome [5] | outcome [6] | outcome [7] | outcome [8]

CC(C)CNCc1cccc(-c2cccc(CN(C(=O)NC3CCCCC3)C3CCN(Cc4ccccc4)CC3)c2)c1
inactive: inhibition [2] 32% | inhibition [3] 8% | outcome [5] | outcome [6] | outcome [7] | outcome [8]
active: growth inhibition [1] 87% | growth inhibition [4] 97%

COC(=O)c1ccc(CC(C)NCC(O)c2cccc(OC(F)(F)F)c2)cc1 (stereo unspecified)
inactive: inhibition [2] 2% | inhibition [3] -2% | outcome [5] | outcome [6] | outcome [7] | outcome [8]
active: growth inhibition [1] 67% | growth inhibition [4] 98%

O=C(C=Cc1ccc(Br)cc1)NC1CCC(CN2CCC(c3c[nH]c4ccccc34)CC2)CC1 (stereo unspecified)
active: growth inhibition [1] 98% | inhibition [2] 71% | growth inhibition [4] 101%
inactive: inhibition [3] -3% | outcome [5] | outcome [6] | outcome [7] | outcome [8]

CS(=O)(=O)Nc1ccc2[nH]cc(C3CCN(CC4CCC(NC(=O)/C=C/c5ccccc5Cl)CC4)CC3)c2c1 (stereo unspecified)
active: growth inhibition [4] 96%
inactive: growth inhibition [1] 7% | inhibition [2] 12% | inhibition [3] 2% | outcome [5] | outcome [6] | outcome [7] | outcome [8]

CNC(=O)c1ccc2[nH]cc(C3CCN(CC4CCC(NC(=O)/C=C/c5ccc(Cl)c(Cl)c5)CC4)CC3)c2c1 (stereo unspecified)
inactive: inhibition [2] -1% | inhibition [3] -7% | outcome [5] | outcome [6] | outcome [7] | outcome [8]
active: growth inhibition [1] 90% | growth inhibition [4] 100%

CC(Cc1ccc(OCCCCOc2ccccc2)cc1)NCCCN1CCOCC1 (stereo unspecified)
active: growth inhibition [1] 78% | inhibition [2] 98% | growth inhibition [4] 98%
inactive: inhibition [3] -2% | outcome [5] | outcome [6] | outcome [7] | outcome [8]

CCC(C)CN1CCC(N(C)c2cc(NC(=O)c3ccc(F)cc3)ccn2)CC1 (stereo unspecified)
active: growth inhibition [4] 93%
inactive: growth inhibition [1] 32% | inhibition [2] 4% | inhibition [3] -5% | outcome [5] | outcome [6] | outcome [7] | outcome [8]

O=C(CCCCCc1ccccc1)NC1CCC(CN2CCC(c3c[nH]c4ccccc34)CC2)CC1 (stereo unspecified)
inactive: growth inhibition [1] 5% | inhibition [2] 34% | inhibition [3] -3% | outcome [5] | outcome [6] | outcome [7] | outcome [8]
active: growth inhibition [4] 86%

COc1cc(C(=O)NC2CCC(CN3CCC(c4c[nH]c5ccccc45)CC3)CC2)cc(Cl)n1 (stereo unspecified)
active: growth inhibition [4] 99%
inactive: growth inhibition [1] 45% | inhibition [2] 33% | inhibition [3] -1% | outcome [5] | outcome [6] | outcome [7] | outcome [8]

COc1ccc(CC(C)NCC(O)c2cccc(C(F)(F)F)c2)cc1 (stereo unspecified)
active: growth inhibition [1] 94% | growth inhibition [4] 98%
inactive: inhibition [2] -7% | inhibition [3] 3% | outcome [5] | outcome [6] | outcome [7] | outcome [8]

O=C(Nc1cc(C(F)(F)F)cc(C(F)(F)F)c1)NC1CCC(CN2CCC(c3c[nH]c4ccccc34)CC2)CC1 (stereo unspecified)
inactive: inhibition [3] 8% and -8% | outcome [5] | outcome [6] | outcome [7] | outcome [8]
active: growth inhibition [1] 72% and 98% | growth inhibition [4] 97% and 101%
19% (inactive) and 58% (active): inhibition [2]

O=C(C=Cc1ccc(-c2ccccc2)cc1)NC1CCC(CN2CCC(c3c[nH]c4ccccc34)CC2)CC1 (stereo unspecified)
active: growth inhibition [1] 85% and 98% | growth inhibition [4] 101%
inactive: inhibition [3] -7% | outcome [5] | outcome [6] | outcome [7] | outcome [8]
43% (inactive) and 97% (active): inhibition [2]

CC[C@H]1CN2CC[C@@H]1C[C@H]2[C@H](O)c1cc(N2CCC(O)(c3ccc(Cl)cc3)CC2)nc2ccc(OC)cc12
active: growth inhibition [1] 98% | growth inhibition [4] 101%
inactive: inhibition [2] 21% | inhibition [3] -8% | outcome [5] | outcome [6] | outcome [7] | outcome [8]

CC(O)(CS(=O)(=O)c1ccc(F)cc1)C(=O)Nc1ccc(C#N)c(C(F)(F)F)c1 (stereo unspecified)
active: log fold change Tl+ flux (R275C/beta1) 0.266 | log fold change Tl+ flux (R275C/beta2Delta) 0.179
71.8% and 108%: viability [9]
inactive: parasite load remaining [9] 85.6% and 26.5% | fluorescence ratio [10] 1 | inhibition [11] 0.4% | inhibition [12] -0.87% | fluorescence ratio [13] 0.95 | log fold change Tl+ flux (F380Y) -0.0003 | log fold change Tl+ flux (F380Y/beta2Delta) -0.0358 | log fold change Tl+ flux (R275C) -0.0123 | log fold change Tl+ flux (R275C/Slo1WT/beta2) -0.00212

Cc1csc2sc(C=C(C#N)C#N)c(C)c12
inactive: log fold change Tl+ flux (F380Y) 0.0324 | log fold change Tl+ flux (F380Y/beta2Delta) 0.0231 | log fold change Tl+ flux (R275C) 0.0225 | log fold change Tl+ flux (R275C/beta1) 0.0369 | log fold change Tl+ flux (R275C/beta2Delta) 0.00343 | log fold change Tl+ flux (R275C/Slo1WT/beta2) 0.0163
